Records with an inconclusive call do not appear. Activity calls are given as the source filed them. Calls come from the whole dose curve; as a rule, active = well fitted curve in the direction sought with a large enough effect in the repeat runs; inconclusive = weak or mixed curves; inactive = no such curve, though single readings can be large; an effect the other way counts as inactive or inconclusive.
Assays:
[1] = qHTS RealTime-Glo MT Cell Viability Assay in HepG2 cells - 40 hour (AID 1224870); note: nearly all actives have a fitted effect of over 50% in size
Procedure, shortened: (§1)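 HepG2 cells mixed with RealTime-Glo MT reagents (NanoLuc plus cell-permeant prosubstrate) were seeded at 600 cells/well, incubated 5 h at 37 C/5% CO2, then pinned with compounds in DMSO; nonlytic luminescence tracked viability during 40 h treatment.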

[2] = A CellTox Green Cytotoxicity Assay to monitor cytotoxicity in HepG2 cells - 16 hour (AID 1224876); note: nearly all actives have a fitted effect of over 45% in size
Procedure, shortened: (§2)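 Continuous culture of HepG2 cells with a membrane-impermeant DNA dye; rising fluorescence marks dead cells. Compound exposure lasted up to 40 h at 37 C, with reads every 8 h from 0 h.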

[3] = qHTS RealTime-Glo MT Cell Viability Assay in HepG2 cells - 32 hour (AID 1224877); note: nearly all actives have a fitted effect of over 55% in size
Procedure, shortened: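 Cell number in HepG2 cultures estimated from NanoLuc luminescence generated by metabolic reduction of a prosubstrate by living cells. The homogeneous, nonlytic format allowed repeated reads at 0, 8, 16, 24, 32 and 40 h of compound exposure.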

[4] = A CellTox Green Cytotoxicity Assay to monitor cytotoxicity in HepG2 cells - 24 hour (AID 1224878); note: nearly all actives have a fitted effect of over 45% in size
Procedure, shortened: as §2

[5] = A CellTox Green Cytotoxicity Assay to monitor cytotoxicity in HEK293 cells - 40 hour (AID 1224871); note: nearly all actives have a fitted effect of over 45% in size
Procedure, shortened: (§3)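 Each value comes from one timepoint of a single continuous run in which HEK293 cells with CellTox Green were exposed to compound for up to 40 h at 37 C, dye fluorescence rising with cell death.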

[6] = qHTS RealTime-Glo MT Cell Viability Assay in HepG2 cells - 8 hour (AID 1224873); note: nearly all actives have a fitted effect of over 55% in size
Procedure, shortened: as §1

[7] = A CellTox Green Cytotoxicity Assay to monitor cytotoxicity in HEK293 cells - 24 hour (AID 1224875); note: series mostly up to about 77 µM; nearly all actives have a fitted effect of over 45% in size
Procedure, shortened: as §3

[8] = A CellTox Green Cytotoxicity Assay to monitor cytotoxicity in HepG2 cells - 40 hour (AID 1224879); note: nearly all actives have a fitted effect of over 40% in size
Procedure, shortened: as §2

[9] = qHTS RealTime-Glo MT Cell Viability Assay in HEK293 cells - 40 hour (AID 1224874); details: RealTime-Glo luminescence; max response: active compounds read low; note: nearly all actives have a fitted effect of over 50% in size
Procedure, shortened: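 qHTS format; HEK293 cells with NanoLuc/prosubstrate reagent, 37 C/5% CO2 for 5 h pre-dosing; compounds 23 nL in DMSO; luminescence at each time point reflects viable cells.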

[10] = qHTS RealTime-Glo MT Cell Viability Assay in HEK293 cells - 16 hour (AID 1224872); note: top concentration of the series differs between compounds; nearly all actives have a fitted effect of over 50% in size
Procedure, shortened: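 Homogeneous bioluminescent viability format in HEK293 cells (600 cells/well). Following 5 h at 37 C/5% CO2, 23 nL compound was pintooled; the signal was measured repeatedly during 40 h incubation.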
% is set by controls: 0 for no effect and ±100 for the full control effect.

O=C(O)Cc1cc(I)c(Oc2cc(I)c(O)c(I)c2)c(I)c1
inactive: Potency [1] | Potency [2] | Potency [3] | Potency [4]

CCCCCCOC(=O)CC(CC(=O)OCCCCCC)(OC(=O)CCC)C(=O)OCCCCCC
inactive: Potency [1] | Potency [5] | outcome [6] | Potency [7] | Potency [2] | Potency [3] | Potency [4] | Potency [8]

CCC(C)OC(=O)N1CCCCC1CCO (stereo not given)
inactive: Potency [1] | Potency [5] | outcome [6] | Potency [7] | Potency [2] | Potency [3] | Potency [4] | Potency [8]

CC(C)CCOC(=O)CC(C)C
inactive: Potency [1] | outcome [6] | max response [9] 14.4% | Potency [2] | Potency [3] | Potency [4]

OCC(CO)(CO)COCC(CO)(CO)CO
inactive: Potency [5] | Potency [10] | outcome [6] | max response [9] 9.54% | Potency [7] | Potency [2] | Potency [3] | Potency [4]

CC(C)c1cccc(C(C)C)c1N
inactive: Potency [1] | Potency [10] | outcome [6] | max response [9] -0.332% | Potency [3]

O=C(O)c1ccccc1S
inactive: Potency [1] | Potency [10] | outcome [6] | max response [9] -0.793% | Potency [2] | Potency [3] | Potency [4] | Potency [8]

CC(C)[N+](C)(C)CC(O)COc1cccc2ccccc12 (stereo not given)
inactive: Potency [5] | Potency [10] | outcome [6] | max response [9] 6.37% | Potency [7] | Potency [2] | Potency [4] | Potency [8]
